IL1B secr inh – blocks inflammasome-driven IL-1 beta release; THP-1 LPS/ATP IL-1B secretion, AlphaLISA, 16 h; active compounds read low; activity change, % at 57.5 µM; actives 4.7% (n = 360,000); AID 743279; in the data active = activity change below about -50%; inconclusive = mostly about -30% to -49%
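Secreted IL-1B measured by AlphaLISA bead assay after 16 h compound exposure of THP-1 cells; compounds (final up to 57.5 uM) added 1 h before LPS (250 ng/mL) and ATP (1.25 mM) stimulation; lower signal means less secretion.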
HT1080NT lethal – kills 2HG-producing HT-1080-NT fibrosarcoma cells | Potency, µM (highest dose often 46.1 µM), for the others: at the top dose activity, negative = less viability, actives largely listed as cytotoxic | actives 1.6% (n = 360,000) | AID 686970 | HT-1080-NT fibrosarcoma viability, CellTiter-Glo ATP luminescence, 48 h;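 also: NT is the 2HG producing partner of a matched IDH1 knockdown line; potency is read from the fitted curve at half-maximal effect; 0% = DMSO-treated cells and -100% = media-only wells without cells; nearly all actives have a fitted effect of over 55% in size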
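HT-1080-NT; 750 cells/well; 5% FBS RPMI; 48 h compound, 37 degrees C; CellTiter-Glo luminescence; curve fitting and curve-class assignment.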
HT1080 IDH1KD tx – HT-1080 IDH1 knockdown cell toxicity (counter line); HT-1080 IDH1 knockdown viability, ATP luminescence, 48 h; Potency, µM (doses to about 46.1 µM), for inactives: at the top dose activity, negative = toxicity, usual class: cytotoxic; actives 2% (n = 360,000);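 also: potency is read from the fitted curve at half-maximal effect; 0% = DMSO wells and -100% = cell-free medium wells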
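Knockdown cells (IDH1KD HT-1080) received compounds 2 h after plating at 750 cells/well and were kept 48 h at 37 °C in 5% FBS RPMI. A CellTiter-Glo luminescence read gave % activity for curve fitting.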
KB-V1 MDR tox – KB-V1 MDR subline cytotoxicity; KB-V1 MDR cells viability, CellTiter-Glo, 72 h; Potency, µM (titrated, usually from 46.1 µM), most hits filed as cytotoxic; actives 3.4% (n = 400,000); AID 1347076; also: potency is read from the fitted curve at half-maximal effect; nearly all actives have a fitted effect of over 60% in size
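KB-V1, DMEM (no phenol red) + 10% FBS; cpd pin-transferred, titration series; 72 h, 37 degrees C; CellTiter-Glo, luminescence. Data normalized, curve-fit.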
KB-3-1 cytotox – KB-3-1 parental cell cytotoxicity; KB-3-1 viability, CellTiter-Glo ATP luminescence, 72 h; Potency, µM (top dose mostly 46.1 µM), actives largely listed as cytotoxic; actives 1.4% (n = 400,000); also: potency is read from the fitted curve at half-maximal effect; nearly all actives have a fitted effect of over 60% in size
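Parental KB-3-1 adenocarcinoma cells in phenol-red-free DMEM with 10% FBS were pin-treated with compounds at several concentrations, incubated 72 h at 37 °C, and viability read by CellTiter-Glo luminescence; concentration-effect curves were fitted after normalization.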
An asterisk follows results filed as active; i = inactive; ? = inconclusive; / = no result given; [ ] = dose if it differs, or a comment. In the library only some 8.8% were active in any assay of this set; here they are far more common. Unless noted, calls follow the shape of the dose curve; as a rule, active = well fitted curve in the direction sought with a large enough effect; inconclusive = small, poorly fitted or top-dose-only effect, or another doubt; inactive = no such curve, though single readings can be large; an effect the other way counts as inactive or inconclusive. Unless noted, % is scaled to controls: 0 for no effect and ±100 for the full control effect.

SMILES | IL1B secr inh | HT1080NT lethal | HT1080 IDH1KD tx | KB-V1 MDR tox | KB-3-1 cytotox
O=C(CSc1nc2ccccc2c(=O)[nH]1)c1ccc(O)c(O)c1 | 3 | -2% | 2% | 18µM* | ?
CCCCCCN1C[C@H](O)[C@@H](n2cc(C3CC3)nn2)C[C@@H]1c1ccc(OC)cc1 | -13 | -17% | -11% | ? | i
O=C(Nc1cc(=O)c2ccccc2o1)N1CCCCC1 | 2 | -13% | -2% | 12µM* | i
COc1cc(C2c3c(-c4ccccc4O)n[nH]c3C(=O)N2Cc2ccco2)cc(OC)c1OC (stereo not drawn) | 3 | 1% | -12% | i | i
CCN(CC)S(=O)(=O)c1ccc2oc(C(=O)N(C)Cc3ccccc3)c(C)c2c1 | / | / | / | ? | i
CO/N=C/c1ccc(N2CCN(C(=O)c3cccc(C(F)(F)F)c3)CC2)c([N+](=O)[O-])c1 | -23 | -4% | ? | 10µM* | ?
O=C1NC[C@@H](CCCCN2C[C@H](Cc3ccc(O)cc3)N(CC3CCCCC3)C(=O)C2=O)N(CC2CCCCC2)C1=O | 7 | 13% | 22% | ? | ?
O=C1C=C(Nc2cccnc2)c2ccccc2C1=O | -70* | 23µM* | 23µM* | ? | 8.2µM*
Cc1cnc(NC(=O)NCC2CCCC(CNC(=O)Nc3ncc(C)s3)C2)s1 (stereo not drawn) | -98* | ? | ? | i | ?
O=C(Cc1ccc(F)cc1)Nc1cccc2cccnc12 | -11 | -4% | 2% | 16µM* | i
COc1cccc(CC2(CO)CCCN(C/C=C/c3ccccc3OC)C2)c1 (stereo not drawn) | -5 | -27% | -29% | i | i
COc1cc(C2CC(=O)Nc3cc4c(cc32)OCO4)cc(OC)c1O (stereo not drawn) | / | / | / | i | ?
Cc1cc(C(=O)COC(=O)C(C)NC(N)=O)c(C)n1Cc1ccco1 (stereo not drawn) | -103* | -1% | -2% | i | ?
Cc1ccc(C(=O)/C=C/C(=O)c2ccc(C)cc2)cc1 | -71* | -20% | 12µM* | i | i
CCOc1ccc(CCNc2cc(C)nc3ncnn23)cc1OCC | 65 | -13% | -10% | i | i
O=C([O-])c1ccccc1-[n+]1c(-c2ccccc2)cc(-c2ccccc2)cc1-c1ccccc1 | 10 | -15% | -17% | i | i
CC(C)=CCC[C@H](C)CC1Cc2[nH]c(=S)[nH]c(=O)c2C(c2ccc(Cl)cc2)O1 (stereo partly drawn) | -20 | ? | 16µM* | ? | i
COc1ccc2nc(Nc3nc(CSc4nnnn4-c4ccccc4)cc(=O)[nH]3)nc(C)c2c1 | 17 | 4% | 8% | 16µM* | ?
CCCCn1c(SCc2nnc(-c3ccccc3)o2)nc2c1c(=O)n(C)c(=O)n2C | -13 | 11% | 10% | 2.6µM* | i
CCN(CC)S(=O)(=O)c1cc(C(=O)Nc2nncs2)c(Cl)cc1Cl | -84* | ? | ? | ? | i
O=C(NCCCn1ccnc1)c1cc(-c2cccs2)on1 | 37 | ? | ? | 15µM* | 15µM*
O=C(c1ccc2c3c(cccc13)CC2)C1CCCN(Cc2cccnc2)C1 (stereo not drawn) | -78* | -28% | -18% | i | i
CSc1cccc(NC(=S)N(CCCN2CCCC2)Cc2cccs2)c1 | ? | ? | ? | ? | i
Cc1cccc(C(=O)C2CCN(S(=O)(=O)c3cccc(C(=O)O)c3)CC2)c1 | 6 | -16% | -1% | i | i
Cc1ccc(-c2cc(C(=O)Nc3cc(C)on3)c3ccccc3n2)cc1 | 23 | 0% | -2% | i | i
SMILES | IL1B secr inh | HT1080NT lethal | HT1080 IDH1KD tx | KB-V1 MDR tox | KB-3-1 cytotox
COc1ccc(CCN(C)C(=O)CSc2ncnc3sccc23)cc1OC | 19 | -17% | 10% | ? | i
Oc1ccc(/C=N/N2CCN(C3c4ccccc4-c4ccccc43)CC2)cc1 | -64* | -10% | -8% | i | i
CCOC(=O)c1nn(-c2ccc(F)cc2)cc1O | -7 | ? | 15% | i | i
O=C(Nc1ccccc1N1CCOCC1)c1cc2ccccc2o1 | 3 | 0% | 12% | ? | i
Cc1ccc(OCC(=O)Nc2ccc3c(c2)nc(CCN2CCCCC2)n3C)cc1 | -61* | 12% | 6% | i | i
CC(C)(c1ccccc1)c1ccc(OCCCN2CCNCC2)cc1 | -80* | -5% | 21µM* | i | ?
